Several values for one entry are separate records, joined by “and”; a condition that tells them apart may be missing. Identical values can stand only once. Among all 350,000 compounds or so, about 31,000 (8.9%) were called active. Where a call stands in place of a potency, no number is given. About 15% were inconclusive and are not listed. Calls follow the shape of the dose curve; as a rule, active = well fitted inhibition curve with a large enough effect; inconclusive = small, poorly fitted or top-dose-only effect; inactive = no such curve, though single readings can be large or run the other way. The full list was thinned out, with actives kept by preference.
biological target: Histone-lysine N-methyltransferase EHMT2 (Homo sapiens) (UniProt Q96KQ7); test: qHTS Assay for Inhibitors of Histone Lysine Methyltransferase G9a; conditions: G9a H3K9 monomethylation, AlphaScreen, 2 h; series mostly up to 102 µM; also: nearly all actives have a fitted effect of over 75% in size
Sequence (Q96KQ7 913-1193 limits assumed): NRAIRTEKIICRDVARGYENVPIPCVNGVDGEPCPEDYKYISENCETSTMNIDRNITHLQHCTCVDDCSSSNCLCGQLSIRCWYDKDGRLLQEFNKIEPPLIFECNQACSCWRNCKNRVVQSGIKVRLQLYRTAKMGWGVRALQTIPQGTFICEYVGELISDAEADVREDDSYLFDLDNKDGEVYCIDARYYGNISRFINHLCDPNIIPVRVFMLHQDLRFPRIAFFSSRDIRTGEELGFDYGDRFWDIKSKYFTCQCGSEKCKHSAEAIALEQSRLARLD
From the text: Methylated lysines, on the N-terminal tails of histone proteins serve as epigenetic markers to recruit factors that can then modify local chromatin structure to lead to functional consequences. G9a and other members of the SUV39 family of the SET domain-containing superfamily of histone lysine methyltransferases (HMT) have been identified to specifically methylate Lys9 of histone H3 (H3K9). G9a catalyzes the mono- and di-methylation of H3K9 in mammalian euchromatic regions, where the resulting H3K9me2 is indicative of transcriptional repression. […] The inhibition of G9a will result in transcriptional activation and work synergistically with DNA methyltransferase and histone deacetylase inhibitors, to kill cancer cells. This qHTS assay for identification of G9a inhibitors is a chemiluminescence based AlphaScreen (PerkinElmer). Methylation of biotinylated-histone peptide is measured through specific antibody-based detection, in conjunction with streptavidin-coated donor and anti-IgG antibody-coated acceptor beads. The method is particularly well suited for detection of inhibitors acting by the desired histone peptide competitive mechanism and is applicable to testing other HMTs. Although AlphaScreen has significant advantages with its utility in a variety of epigenetic target assays, the primary screening data provided in this deposition should be used with caution due to the prevalence of screening artifacts. An AlphaScreen counterscreen is highly recommended to be run against any putative actives to eliminate non specific artifacts. Alternatively, one can use other AlphaScreen assays in PubChem to filter out promiscuous hits. Quinn et al. A chemiluminescence-based method for identification of histone lysine methyltransferase inhibitors. Mol Biosyst 6(5): 782-8. 2010. PMID: 20567762 [2] Baell,Holloway. New substructure filters for removal of pan assay interference compounds (PAINS) from screening libraries and for their exclusion in bioassays. J Med Chem. 53(7):2719-40. 2010. PMID: 20131845 NIH Molecular Libraries Probe Production Network [MLPCN] NIH Chemical Genomics Center [NCGC] Structural Genomics Consortium (SGC) NIH Grant: 5U54 MH084681-02
To each well of a 1,536w plate, 2ul of HMT enzyme (final 20nM) were added, using a nanoliter dispenser. The G9a- and GLP-inhibitor BIX-01294 (CID: 25150857) are used as an intraplate control, with a 16-point titration in duplicate. A Kalypsys pin-tool transferred 23nl of library compound solution in DMSO to each well. Following a 15 min incubation of enzyme with compounds at room temperature, 1ul mixture of b-H3K9 peptide substrate (final 500nM) and SAM cofactor (final 20uM) were added. Reactions were allowed to proceed at room temperature for 2 hours. Methylated b-H3K9 peptide product was detected with 0.5 ug/mL rabbit polyclonal anti-monomethyl histone H3K9 antibody (Abcam Inc., Cambridge, MA) and 20 ug/mL each streptavidin-coated donor and anti-rabbit IgG acceptor AlphaScreen beads. Antibody and beads were added in a 1ul dispense, for a final volume of 4ul, and plates were incubated, protected from the light, for 10 min at room temperature. Microplates were then read on an EnVision multilabel plate reader using the 1,536 plate HTS AlphaScreen aperture (excitation time 80 ms, measurement time 240 ms).
Potency is read from the fitted curve at half-maximal effect.

SMILES	Potency	activity, negative = inhibition
O=c1c2ccccc2nc(/C=C/c2ccc(F)cc2)n1-c1ccccc1O	–	inactive
C[C@@]1([C@@H](NP(=O)(c2ccccc2)c2ccccc2)c2ccccc2)C[C@H]1CCO	–	inactive
Nc1ccc(C(=O)N/N=C2/CN3CCC2CC3)cc1	–	inactive
C/C=C/CC1(CC)C(=O)NC(=S)NC1=O	–	inactive
O=C(C1CCN(CC2CCCCC2)CC1)N1CCCC1	8.91 µM (active)	–
O=[N+]([O-])c1cnc2ccc3ccccc3c2c1	50.1 µM (active)	–
CC(C(=O)Nc1ccc(Cl)cc1Cl)N1CC=C(c2ccccc2)CC1 (centres undefined)	–	inactive
c1cc2c(cc1CCNC1CCCCCC1)OCO2	8.91 µM (active)	–
CCOP(=O)(OCC)C(NC(=O)NC)C(N)=O (centres undefined)	–	inactive
CCCC(C)n1[nH]c(=O)c2c1NC(=O)CSC2c1ccc(OC)c(OC)c1 (centres undefined)	–	inactive
c1cncc(CNCCc2c[nH]c3ccccc23)c1	–	inactive
Cc1cccc(NC(=O)OC2CN3CCC2CC3)c1 (centres undefined)	–	inactive
CNCC[C@H](Oc1ccc(C(F)(F)F)cc1)c1ccccc1	–	4.7% [at 21.5 µM] (inactive) and 32.2% [at 12.7 µM] (inactive)
Cc1nn(Cc2ccccc2Cl)c(Cl)c1C(=O)OC(C(=O)NC(N)=O)C(C)C (centres undefined)	–	inactive
CCOCCc1c(O)[nH]c(=S)[nH]c1=O	–	inactive
C[C@]12CC[C@H](O)C[C@@H]1CC[C@H]1[C@H]2CC[C@]2(C)C(=O)CC[C@@H]12	–	13.5% [at 21.5 µM] (inactive) and 22.6% [at 21.5 µM] (inactive) and 16.7% [at 21.5 µM] (inactive)
O=C(O)C1CSC(c2cccnc2)N1 (centres undefined)	3.55 µM (active)	–
Fc1ccc(C2N3CCCN23)cc1 (centres undefined)	–	inactive
CN1CCN(c2cc(N3CCNCC3)ccc2[N+](=O)[O-])CC1	–	-17.5% [at 59 µM] (inactive)
c1cc2c(cc1[C@H]1OC[C@H]3[C@@H]1CO[C@@H]3c1ccc3c(c1)OCO3)OCO2	–	39.6% [at 59 µM] (inactive)

SMILES	Potency	activity, negative = inhibition
O=c1[nH]c(=O)n(CCc2ccccc2)c(O)c1/C=N/N1CCOCC1	–	inactive
COC(=O)C1=C(c2ccc(F)cc2OCc2ccccc2)C[C@@H]2CC[C@H]1N2C(=O)NCc1ccc2[nH]ccc2c1	–	4.96% [at 0.501 µM] (inactive)
CC[N+]1(C)CCCC(OC(=O)C(O)(c2ccccc2)c2ccccc2)C1 (centres undefined)	–	inactive
C[C@]12CC[C@H](O)C[C@H]1CC[C@@H]1C2CC[C@]2(C)[C@@H](C3=CC(=O)OC3)[C@@H](O)C[C@]12O (some centres undefined)	–	-8.99% [at 2.33 µM] (inactive)
O=C(N/N=C/c1c(O)n(C2CC2)c(=S)[nH]c1=O)c1ccccc1	–	inactive
O=c1[nH]c(=O)n(CCc2ccc(F)cc2)c(O)c1/C=N/N1CCCCC1	–	inactive
CN(C)CC1CCCCC1=O (centres undefined)	–	inactive
CCOC(=O)C1(Cc2ccc(Cl)cc2)CCN(C(C)CCn2cccn2)CC1 (centres undefined)	–	inactive
Cn1c(C(=O)N2CCC(C(=O)N3CCC4(CC3)OCCO4)CC2)cc2sccc21	–	inactive
COc1ccc(C2N3CC(C)(C)CN23)cc1 (centres undefined)	–	inactive
Cc1nc2nc(C)c(CCC(=O)N3CCC4(CC3)OCCO4)c(C)n2n1	–	inactive
CSc1nc2ccc(C)cc2c(=O)n1-c1cccnc1	–	inactive
O=C1NC(=O)N(c2ccc(F)cc2)C(=O)/C1=C/c1ccc2c(c1)CCCN2Cc1ccccc1	12.6 µM (active)	–
COC(=O)C1=C(c2cccc(OCc3ccccc3)c2)C[C@@H]2CC[C@H]1N2C(=O)NNCc1ccccc1	–	2.91% [at 2.33 µM] (inactive)
O=C(O)C1C2CCC(O2)C1C(=O)O (centres undefined)	–	48.4% [at 12.7 µM] (inactive)
Fc1cccc(F)c1CN1CCN(Cc2c(F)cccc2F)CC1	–	inactive
COc1ccc2c(c1O)-c1cccc3c1[C@@H](C2)N(C)CC3	7.94 µM (active)	–
CCCOC(=O)C1C2c3ccccc3C(c3ccccc32)C1C(=O)O (centres undefined)	–	inactive
CC[C@H]1CN2CCc3cc(OC)c(OC)cc3[C@@H]2C[C@@H]1C[C@H]1NCCc2cc(OC)c(OC)cc21	–	inactive
Clc1ccc2nc3c(c(-c4ccccc4)c2c1)CNCC3	–	inactive

SMILES	Potency	activity, negative = inhibition
CCCC[N+]1(C)C2CC(OC(=O)C(CO)c3ccccc3)CC1C1OC12 (centres undefined)	–	inactive
COc1cccc(N2C(=O)NC(=O)/C(=C\c3ccc([N+](=O)[O-])s3)C2=O)c1	7.94 µM (active)	–
N=c1ccccn1Cc1ccccc1	–	inactive
COC(=O)C1=C(c2ccc3ccccc3c2)C[C@@H]2CC[C@H]1N2C(=O)NCCO	–	26.7% [at 2.33 µM] (inactive)
CN(C)C(=O)Oc1cc(=O)n2c3c(cccc13)CCC2	–	inactive
C[N+]12CN3CN(CN(C3)C1)C2	1.12 µM (active)	–
Oc1cc2c(cc1CN1CCN(c3ccccc3)CC1)OCO2	10 µM (active)	–
O=C(CCNS(=O)(=O)c1ccccc1)Nc1ccc(Cl)cc1C(=O)c1ccccc1	–	21.4% [at 59 µM] (inactive)
CN(C)C(=O)Oc1ccc(NC(=O)N2CCOCC2)cc1	–	inactive
Cc1ccc2c(c1)C1CN(C)CCC1N2C(=O)Cn1nnc(-c2ccccc2F)n1 (centres undefined)	–	inactive
NCCc1ccc(S(=O)(=O)F)cc1	–	inactive
c1ccc2sc(SNC3CCCCC3)nc2c1	1.78 µM (active)	–
CC(=O)OC1C2CCC3C1(CC(O)[C@@]1(O)[C@@H](CC(O)C1(C)C)[C@]3(C)O)C[C@@]2(C)O (some centres undefined)	–	-31.5% [at 2.33 µM] (inactive)
O=Cc1cn(Cc2ccc(F)cc2Cl)c2ccccc12	–	inactive
COc1cccc(-c2nc3ccc(N4CCN(C)CC4)cc3[nH]2)c1	44.7 µM (active)	–
CCOC(=O)c1ncn2c1[C@@H]1CCCN1C(=O)c1cc(OC)ccc1-2	–	inactive
O=C(O)COc1ccccc1/C=C1\C(=O)NC(=O)N(CCC2=CCCCC2)C1=O	50.1 µM (active)	–
O=C(CCN1CCCCC1)NCC(=O)Nc1ccc(Br)cc1C(=O)c1ccccc1	–	inactive
CCOc1ccc(C2SCC(=O)Nc3c2c(C)nn3C2CCOC(C)(C)C2)cc1 (centres undefined)	–	inactive

From PubChem BioAssay AID504332 (National Center for Advancing Translational Sciences (NCATS), 2011)
